# Laboratory results reported in PubChem BioAssay AID1159580 (chemical genetic matrix, 2015).
# Where “and” joins values, the source holds several entries; their conditions need not be identical. Equal values may be shown once. Out of some 5,500 compounds screened, about 2,000 (36%) were called active. Not shown: some 18% with an inconclusive outcome. The list shows a part of the results. Unmarked numbers belong to inactive results. No stated cut-off is given here; in the data, active means normalized growth mostly below about 0.91 (no sharp cut-off); inconclusive means no clear call, values can overlap the other calls; inactive means mostly above about 0.92.
# Experiment: chemical genetic growth profiling, strain panel (AID 1159580);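 further: tested at 20 µM; growth read once vehicle control cultures reached saturation at 30 °C; 1 = growth at the plate median or of vehicle wells; lower values mean less growth of the strain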
# Settings: S. cerevisiae deletion strains, growth OD
compound,measurement,setting,value
CC(=O)Oc1ccc(/C=C/c2cc(OC(C)=O)cc(OC(C)=O)c2)cc1,normalized growth,"locus YAL021C, strain ccr4, hits give low values",0.979
same,normalized growth,"locus YAL026C, strain drs2, hits give low values",0.984
same,normalized growth,"locus YAL030W, strain snc1, hits give low values",0.97
same,normalized growth,"locus YBL061C, strain skt5, hits give low values",0.976
same,normalized growth,"locus YBR009C, strain hhf1, hits give low values",0.962
same,normalized growth,"locus YBR021W, strain FUR4, hits give low values",0.96
same,normalized growth,"locus YBR023C, strain chs3, hits give low values",0.975
same,normalized growth,"locus YBR171W, strain sec66, hits give low values",0.978
same,normalized growth,"locus YBR229C, strain ROT2, hits give low values",0.997
same,normalized growth,"locus YBR231C, strain swc5, hits give low values",0.986
same,normalized growth,"locus YBR279W, strain paf1, hits give low values",0.978
same,normalized growth,"locus YCL011C, strain gbp2, hits give low values",0.972
same,normalized growth,"locus YCL016C, strain dcc1, hits give low values",0.98
same,normalized growth,"locus YCL029C, strain bik1, hits give low values",1.01
same,normalized growth,"locus YCL061C, strain MRC1, hits give low values",0.953
same,normalized growth,"locus YCL069W, strain vba3, hits give low values",0.984
same,normalized growth,"locus YCR088W, strain abp1, hits give low values",0.979
same,normalized growth,"locus YDL005C, strain med2, hits give low values",0.963
same,normalized growth,"locus YDL035C, strain GPR1, hits give low values",0.984
same,normalized growth,"locus YDL040C, strain nat1, hits give low values",0.963
same,normalized growth,"locus YDL074C, strain BRE1, hits give low values",0.982
same,normalized growth,"locus YDL101C, strain DUN1, hits give low values",0.993
same,normalized growth,"locus YDL134C, strain PPH21, hits give low values",0.97
same,normalized growth,"locus YDL185W, strain tfp1, hits give low values",1.02
same,normalized growth,"locus YDL192W, strain arf1, hits give low values",0.997
same,normalized growth,"locus YDR001C, strain nth1, hits give low values",0.987
same,normalized growth,"locus YDR069C, strain doa4, hits give low values",0.966
same,normalized growth,"locus YDR101C, strain arx1, hits give low values",0.987
same,normalized growth,"locus YDR137W, strain rgp1, hits give low values",0.925
same,normalized growth,"locus YDR159W, strain sac3, hits give low values",0.951
same,normalized growth,"locus YDR162C, strain NBP2, hits give low values",0.977
same,normalized growth,"locus YDR195W, strain ref2",0.985
same,normalized growth,"locus YDR297W, strain sur2, hits give low values",0.979
same,normalized growth,"locus YDR318W, strain mcm21, hits give low values",0.986
same,normalized growth,"locus YDR334W, strain swr1, hits give low values",0.981
same,normalized growth,"locus YDR335W, strain msn5, hits give low values",0.987
same,normalized growth,"locus YDR388W, hits give low values",1
same,normalized growth,"locus YDR392W, strain spt3, hits give low values",0.668 (active)
same,normalized growth,"locus YDR502C, strain sam2, hits give low values",0.999
same,normalized growth,"locus YEL003W, strain gim4, hits give low values",0.969
same,normalized growth,"locus YEL037C, strain rad23, hits give low values",0.983
same,normalized growth,"locus YEL061C, strain CIN8 (second series), hits give low values",0.99
same,normalized growth,"locus YEL061C, strain CIN8, hits give low values",0.999
same,normalized growth,"locus YER015W, strain faa2, hits give low values",0.974
same,normalized growth,"locus YER016W, strain bim1, hits give low values",0.976
same,normalized growth,"locus YER110C, hits give low values",1.01
same,normalized growth,"locus YER111C, strain swi4, hits give low values",0.976
same,normalized growth,"locus YER155C, strain BEM2 (second series), hits give low values",0.924
same,normalized growth,"locus YER155C, strain BEM2, hits give low values",1.01
same,normalized growth,"locus YER167W, strain BCK2, hits give low values",0.991
same,normalized growth,"locus YFR010W, strain ubp6, hits give low values",0.985
same,normalized growth,"locus YGL078C, strain dbp3, hits give low values",0.996
same,normalized growth,"locus YGL086W, strain mad1, hits give low values",0.994
same,normalized growth,"locus YGL167C, strain pmr1, hits give low values",0.978
same,normalized growth,"locus YGL173C, strain kem1, hits give low values",0.961
same,normalized growth,"locus YGL227W, strain vid30, hits give low values",0.982
same,normalized growth,"locus YGL240W, strain doc1, hits give low values",0.942
same,normalized growth,"locus YGL248W, strain PDE1, hits give low values",0.974
same,normalized growth,"locus YGL253W, strain hxk2, hits give low values",0.973
same,normalized growth,"locus YGR135W, strain pre9, hits give low values",0.977
same,normalized growth,"locus YGR229C, strain SMI1, hits give low values",1.01
same,normalized growth,"locus YGR252W, strain gcn5, hits give low values",0.951
same,normalized growth,"locus YHR013C, strain ard1, hits give low values",0.978
same,normalized growth,"locus YHR027C, strain rpn1, hits give low values",0.975
same,normalized growth,"locus YHR030C, strain SLT2, hits give low values",1.01 and 1.03
same,normalized growth,"locus YHR079C, strain IRE1 (second series), hits give low values",1
same,normalized growth,"locus YHR079C, strain IRE1, hits give low values",1.03
same,normalized growth,"locus YHR094C, strain hxt1, hits give low values",1
same,normalized growth,"locus YHR129C, strain ARP1, hits give low values",0.985
same,normalized growth,"locus YHR142W, strain chs7, hits give low values",0.968
same,normalized growth,"locus YHR200W, strain rpn10, hits give low values",1.01
same,normalized growth,"locus YIL066C, strain RNR3, hits give low values",0.965
same,normalized growth,"locus YIL073C, strain SPO22, hits give low values",1.04
same,normalized growth,"locus YIL125W, strain kgd1, hits give low values",1.02
same,normalized growth,"locus YIR030C, strain dcg1, hits give low values",0.99
same,normalized growth,"locus YJL092W, strain hpr5, hits give low values",0.977
same,normalized growth,"locus YJL095W, strain BCK1 (second series), hits give low values",0.983
same,normalized growth,"locus YJL095W, strain BCK1, hits give low values",0.962 and 0.998
same,normalized growth,"locus YJL115W, strain asf1, hits give low values",0.992
same,normalized growth,"locus YJL129C, strain trk1, hits give low values",0.978
same,normalized growth,"locus YJL134W, strain LCB3, hits give low values",1.01
same,normalized growth,"locus YJL154C, strain vps35, hits give low values",0.983
same,normalized growth,"locus YJL164C, strain tpk1, hits give low values",0.96
same,normalized growth,"locus YJL166W, strain qcr8, hits give low values",0.95
same,normalized growth,"locus YJL168C, strain set2, hits give low values",0.997
same,normalized growth,"locus YJL187C, strain SWE1 (second series), hits give low values",0.98
same,normalized growth,"locus YJL187C, strain SWE1, hits give low values",0.993
same,normalized growth,"locus YJR043C, strain POL32, hits give low values",0.979
same,normalized growth,"locus YJR066W, strain TOR1, hits give low values",0.972
same,normalized growth,"locus YJR075W, strain HOC1, hits give low values",0.985
same,normalized growth,"locus YKL009W, strain mrt4, hits give low values",1.04
same,normalized growth,"locus YKL068W, hits give low values",1
same,normalized growth,"locus YKL085W, strain MDH1 (second series), hits give low values",0.999
same,normalized growth,"locus YKL085W, strain MDH1, hits give low values",0.999
same,normalized growth,"locus YKL160W, strain elf1, hits give low values",0.959
same,normalized growth,"locus YKL190W, strain CNB1, hits give low values",1
same,normalized growth,"locus YKR001C, strain vps1, hits give low values",0.982
same,normalized growth,"locus YKR026C, strain gcn3, hits give low values",0.979
same,normalized growth,"locus YKR091W, strain srl3, hits give low values",0.983
same,normalized growth,"locus YLL001W, strain dnm1, hits give low values",0.966
same,normalized growth,"locus YLL026W, hits give low values",0.976
same,normalized growth,"locus YLL041C, strain sdh2, hits give low values",0.98
same,normalized growth,"locus YLR027C, strain aat2, hits give low values",0.979
same,normalized growth,"locus YLR039C, strain RIC1, hits give low values",0.928
same,normalized growth,"locus YLR058C, strain SHM2, hits give low values",0.99
same,normalized growth,"locus YLR102C, strain apc9, hits give low values",1.03
same,normalized growth,"locus YLR113W, strain HOG1, hits give low values",0.934
same,normalized growth,"locus YLR221C, strain rsa3, hits give low values",0.949
same,normalized growth,"locus YLR258W, strain gsy2, hits give low values",0.957
same,normalized growth,"locus YLR262C, strain YPT6 (second series), hits give low values",0.907
same,normalized growth,"locus YLR262C, strain YPT6, hits give low values",0.925
same,normalized growth,"locus YLR268W, strain sec22, hits give low values",0.999
same,normalized growth,"locus YLR320W, strain mms22, hits give low values",0.921
same,normalized growth,"locus YLR330W, strain CHS5, hits give low values",0.996
same,normalized growth,"locus YLR342W, strain FKS1 (second series), hits give low values",1.01
same,normalized growth,"locus YLR342W, strain FKS1, hits give low values",0.968
same,normalized growth,"locus YLR357W, strain rsc2, hits give low values",0.937
same,normalized growth,"locus YLR370C, strain arc18, hits give low values",0.981
same,normalized growth,"locus YLR371W, strain rom2, hits give low values",0.995
same,normalized growth,"locus YLR384C, strain iki3, hits give low values",0.959
same,normalized growth,"locus YLR418C, strain cdc73, hits give low values",0.889
same,normalized growth,"locus YML016C, strain PPZ1, hits give low values",0.999
same,normalized growth,"locus YML032C, strain rad52, hits give low values",1.01
same,normalized growth,"locus YML120C, strain ndi1, hits give low values",0.985
same,normalized growth,"locus YML124C, strain tub3, hits give low values",0.998
same,normalized growth,"locus YMR078C, strain ctf18, hits give low values",1.01
same,normalized growth,"locus YMR125W, strain sto1, hits give low values",0.974
same,normalized growth,"locus YMR129W, hits give low values",0.985
same,normalized growth,"locus YMR205C, strain PFK2, hits give low values",0.948
same,normalized growth,"locus YMR223W, strain ubp8, hits give low values",0.959
same,normalized growth,"locus YMR231W, strain pep5, hits give low values",0.965
same,normalized growth,"locus YMR263W, strain SAP30, hits give low values",0.988
same,normalized growth,"locus YMR307W, strain GAS1, hits give low values",1.16
same,normalized growth,"locus YNL067W, strain RPL9B, hits give low values",0.973
same,normalized growth,"locus YNL071W, strain lat1, hits give low values",0.952
same,normalized growth,"locus YNL153C, strain GIM3, hits give low values",0.989
same,normalized growth,"locus YNL183C, strain NPR1, hits give low values",0.935
same,normalized growth,"locus YNL209W, strain ssb2, hits give low values",0.984
same,normalized growth,"locus YNL233W, strain BNI4, hits give low values",0.948
same,normalized growth,"locus YNL248C, strain rpa49, hits give low values",0.961
same,normalized growth,"locus YNL250W, strain rad50, hits give low values",0.998
same,normalized growth,"locus YNL271C, strain bni1, hits give low values",1.02
same,normalized growth,"locus YNL298W, strain CLA4, hits give low values",0.989
same,normalized growth,"locus YNL307C, strain MCK1, hits give low values",0.977
same,normalized growth,"locus YNL322C, strain KRE1 (second series), hits give low values",0.964
same,normalized growth,"locus YNR049C, strain mso1, hits give low values",0.978
same,normalized growth,"locus YNR052C, strain pop2, hits give low values",0.981
same,normalized growth,"locus YOL006C, strain TOP1, hits give low values",0.883
same,normalized growth,"locus YOL012C, strain htz1",0.967
same,normalized growth,"locus YOL147C, strain pex11, hits give low values",1
same,normalized growth,"locus YOR001W, strain rrp6, hits give low values",0.96
same,normalized growth,"locus YOR061W, strain CKA2, hits give low values",1.01
same,normalized growth,"locus YOR069W, strain VPS5, hits give low values",1
same,normalized growth,"locus YOR070C, strain gyp1, hits give low values",0.959
same,normalized growth,"locus YOR080W, strain dia2, hits give low values",1.01
same,normalized growth,"locus YOR083W, strain WHI5, hits give low values",0.958
same,normalized growth,"locus YOR106W, strain vam3, hits give low values",0.988
same,normalized growth,"locus YOR136W, strain idh2, hits give low values",1.01
same,normalized growth,"locus YOR144C, strain elg1, hits give low values",1.01
same,normalized growth,"locus YOR184W, strain ser1, hits give low values",0.904
same,normalized growth,"locus YOR231W, strain MKK1, hits give low values",1
same,normalized growth,"locus YOR265W, strain rbl2, hits give low values",0.968
same,normalized growth,"locus YOR270C, strain vph1, hits give low values",0.919
same,normalized growth,"locus YOR290C, strain snf2, hits give low values",0.944
same,normalized growth,"locus YOR316C, strain cot1, hits give low values",1.02
same,normalized growth,"locus YPL051W, strain arl3, hits give low values",0.98
same,normalized growth,"locus YPL055C, strain LGE1, hits give low values",0.947
same,normalized growth,"locus YPL078C, strain atp4, hits give low values",0.963
same,normalized growth,"locus YPL106C, strain sse1, hits give low values",0.91
same,normalized growth,"locus YPL240C, strain hsp82, hits give low values",0.976
same,normalized growth,"locus YPL241C, strain CIN2, hits give low values",0.998
same,normalized growth,"locus YPL256C, strain CLN2, hits give low values",1.04
same,normalized growth,"locus YPR119W, strain clb2, hits give low values",1.01
same,normalized growth,"locus YPR141C, strain kar3, hits give low values",1.01
same,normalized growth,"locus YPR163C, strain tif3, hits give low values",0.994
same,normalized growth,"locus YPR167C, strain met16, hits give low values",1.02
same,normalized growth,"strain wtn01, hits give low values",1.01
